# Test results taken from PubChem BioAssay AID1159580 (chemical genetic matrix, 2015).
# Out of some 5,500 compounds screened, about 2,000 (36%) were called active. About 18% were inconclusive and are not listed. The list shows a part of the results. Values without a mark were called inactive. Cut-off read from the data, not from the text of the source: active = normalized growth mostly below about 0.91 (no sharp cut-off); inconclusive = no clear call, values can overlap the other calls; inactive = mostly above about 0.92.
# Assay: chemical genetic growth profiling, strain panel (AID 1159580);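 note: tested at 20 µM; growth read once vehicle control cultures reached saturation at 30 °C; 1 = growth at the plate median or of vehicle wells; lower values mean less growth of the strain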
# Conditions: growth OD
smiles,measurement,setting,value
CC1=CC2C(C(C)C)CCC(C)(O)C2CC1 (stereo not drawn),normalized growth,"S. cerevisiae deletion strains, locus YJL187C, strain SWE1 (second series), stronger effect = lower value",1.01
same,normalized growth,"S. cerevisiae deletion strains, locus YJL187C, strain SWE1, stronger effect = lower value",1
same,normalized growth,"S. cerevisiae deletion strains, locus YJR043C, strain POL32, stronger effect = lower value",0.973
same,normalized growth,"S. cerevisiae deletion strains, locus YJR066W, strain TOR1, stronger effect = lower value",0.914
same,normalized growth,"S. cerevisiae deletion strains, locus YKL009W, strain mrt4, stronger effect = lower value",0.994
same,normalized growth,"S. cerevisiae deletion strains, locus YKL068W, stronger effect = lower value",0.972
same,normalized growth,"S. cerevisiae deletion strains, locus YKL085W, strain MDH1 (second series), stronger effect = lower value",0.979
same,normalized growth,"S. cerevisiae deletion strains, locus YKL085W, strain MDH1, stronger effect = lower value",0.979
same,normalized growth,"S. cerevisiae deletion strains, locus YKL160W, strain elf1, stronger effect = lower value",0.968
same,normalized growth,"S. cerevisiae deletion strains, locus YKL190W, strain CNB1, stronger effect = lower value",0.994
same,normalized growth,"S. cerevisiae deletion strains, locus YKR001C, strain vps1, stronger effect = lower value",0.989
same,normalized growth,"S. cerevisiae deletion strains, locus YKR026C, strain gcn3, stronger effect = lower value",0.993
same,normalized growth,"S. cerevisiae deletion strains, locus YKR091W, strain srl3, stronger effect = lower value",0.987
same,normalized growth,"S. cerevisiae deletion strains, locus YLL001W, strain dnm1, stronger effect = lower value",0.947
same,normalized growth,"S. cerevisiae deletion strains, locus YLL026W, stronger effect = lower value",0.988
same,normalized growth,"S. cerevisiae deletion strains, locus YLL041C, strain sdh2, stronger effect = lower value",0.995
same,normalized growth,"S. cerevisiae deletion strains, locus YLR027C, strain aat2, stronger effect = lower value",0.978
same,normalized growth,"S. cerevisiae deletion strains, locus YLR039C, strain RIC1, stronger effect = lower value",0.913
same,normalized growth,"S. cerevisiae deletion strains, locus YLR058C, strain SHM2, stronger effect = lower value",0.98
same,normalized growth,"S. cerevisiae deletion strains, locus YLR102C, strain apc9, stronger effect = lower value",0.989
same,normalized growth,"S. cerevisiae deletion strains, locus YLR113W, strain HOG1, stronger effect = lower value",0.887
same,normalized growth,"S. cerevisiae deletion strains, locus YLR221C, strain rsa3, stronger effect = lower value",0.986
same,normalized growth,"S. cerevisiae deletion strains, locus YLR258W, strain gsy2, stronger effect = lower value",0.971
same,normalized growth,"S. cerevisiae deletion strains, locus YLR262C, strain YPT6 (second series), stronger effect = lower value",0.81 (active)
same,normalized growth,"S. cerevisiae deletion strains, locus YLR268W, strain sec22, stronger effect = lower value",0.949
same,normalized growth,"S. cerevisiae deletion strains, locus YLR320W, strain mms22, stronger effect = lower value",0.966
same,normalized growth,"S. cerevisiae deletion strains, locus YLR330W, strain CHS5, stronger effect = lower value",0.982
same,normalized growth,"S. cerevisiae deletion strains, locus YLR342W, strain FKS1, stronger effect = lower value",0.983
same,normalized growth,"S. cerevisiae deletion strains, locus YLR357W, strain rsc2, stronger effect = lower value",1.08
same,normalized growth,"S. cerevisiae deletion strains, locus YLR370C, strain arc18, stronger effect = lower value",0.984
same,normalized growth,"S. cerevisiae deletion strains, locus YLR371W, strain rom2, stronger effect = lower value",1.01
same,normalized growth,"S. cerevisiae deletion strains, locus YLR384C, strain iki3, stronger effect = lower value",0.991
same,normalized growth,"S. cerevisiae deletion strains, locus YLR418C, strain cdc73, stronger effect = lower value",0.966
same,normalized growth,"S. cerevisiae deletion strains, locus YML016C, strain PPZ1, stronger effect = lower value",0.992
same,normalized growth,"S. cerevisiae deletion strains, locus YML032C, strain rad52, stronger effect = lower value",0.971
same,normalized growth,"S. cerevisiae deletion strains, locus YML120C, strain ndi1, stronger effect = lower value",0.966
same,normalized growth,"S. cerevisiae deletion strains, locus YML124C, strain tub3, stronger effect = lower value",0.985
same,normalized growth,"S. cerevisiae deletion strains, locus YMR058W, strain fet3, stronger effect = lower value",1.01
same,normalized growth,"S. cerevisiae deletion strains, locus YMR078C, strain ctf18, stronger effect = lower value",0.981
same,normalized growth,"S. cerevisiae deletion strains, locus YMR125W, strain sto1, stronger effect = lower value",1.02
same,normalized growth,"S. cerevisiae deletion strains, locus YMR129W, stronger effect = lower value",0.982
same,normalized growth,"S. cerevisiae deletion strains, locus YMR205C, strain PFK2, stronger effect = lower value",0.949
same,normalized growth,"S. cerevisiae deletion strains, locus YMR223W, strain ubp8, stronger effect = lower value",0.964
same,normalized growth,"S. cerevisiae deletion strains, locus YMR231W, strain pep5, stronger effect = lower value",0.994
same,normalized growth,"S. cerevisiae deletion strains, locus YMR307W, strain GAS1, stronger effect = lower value",0.993
same,normalized growth,"S. cerevisiae deletion strains, locus YNL067W, strain RPL9B, stronger effect = lower value",1.02
same,normalized growth,"S. cerevisiae deletion strains, locus YNL071W, strain lat1, stronger effect = lower value",0.876 (active)
same,normalized growth,"S. cerevisiae deletion strains, locus YNL128W, strain TEP1, stronger effect = lower value",0.962
same,normalized growth,"S. cerevisiae deletion strains, locus YNL183C, strain NPR1, stronger effect = lower value",0.911
same,normalized growth,"S. cerevisiae deletion strains, locus YNL209W, strain ssb2, stronger effect = lower value",0.984
same,normalized growth,"S. cerevisiae deletion strains, locus YNL233W, strain BNI4, stronger effect = lower value",1.01
same,normalized growth,"S. cerevisiae deletion strains, locus YNL248C, strain rpa49, stronger effect = lower value",1.03
same,normalized growth,"S. cerevisiae deletion strains, locus YNL250W, strain rad50, stronger effect = lower value",0.952
same,normalized growth,"S. cerevisiae deletion strains, locus YNL271C, strain bni1, stronger effect = lower value",0.986
same,normalized growth,"S. cerevisiae deletion strains, locus YNL298W, strain CLA4, stronger effect = lower value",0.983
same,normalized growth,"S. cerevisiae deletion strains, locus YNL307C, strain MCK1, stronger effect = lower value",0.986
same,normalized growth,"S. cerevisiae deletion strains, locus YNL322C, strain KRE1 (second series), stronger effect = lower value",0.975
same,normalized growth,"S. cerevisiae deletion strains, locus YNL322C, strain KRE1, stronger effect = lower value",0.984
same,normalized growth,"S. cerevisiae deletion strains, locus YNR049C, strain mso1, stronger effect = lower value",0.998
same,normalized growth,"S. cerevisiae deletion strains, locus YNR052C, strain pop2, stronger effect = lower value",1
same,normalized growth,"S. cerevisiae deletion strains, locus YOL012C, strain htz1",1.19
same,normalized growth,"S. cerevisiae deletion strains, locus YOL147C, strain pex11, stronger effect = lower value",0.982
same,normalized growth,"S. cerevisiae deletion strains, locus YOR001W, strain rrp6, stronger effect = lower value",0.989
same,normalized growth,"S. cerevisiae deletion strains, locus YOR061W, strain CKA2, stronger effect = lower value",0.966
same,normalized growth,"S. cerevisiae deletion strains, locus YOR069W, strain VPS5, stronger effect = lower value",0.989
same,normalized growth,"S. cerevisiae deletion strains, locus YOR070C, strain gyp1, stronger effect = lower value",0.975
same,normalized growth,"S. cerevisiae deletion strains, locus YOR080W, strain dia2, stronger effect = lower value",0.993
same,normalized growth,"S. cerevisiae deletion strains, locus YOR083W, strain WHI5, stronger effect = lower value",0.964
same,normalized growth,"S. cerevisiae deletion strains, locus YOR106W, strain vam3, stronger effect = lower value",0.997
same,normalized growth,"S. cerevisiae deletion strains, locus YOR136W, strain idh2, stronger effect = lower value",0.968
same,normalized growth,"S. cerevisiae deletion strains, locus YOR144C, strain elg1, stronger effect = lower value",0.985
same,normalized growth,"S. cerevisiae deletion strains, locus YOR184W, strain ser1, stronger effect = lower value",0.933
same,normalized growth,"S. cerevisiae deletion strains, locus YOR231W, strain MKK1, stronger effect = lower value",0.911
same,normalized growth,"S. cerevisiae deletion strains, locus YOR265W, strain rbl2, stronger effect = lower value",0.978
same,normalized growth,"S. cerevisiae deletion strains, locus YOR270C, strain vph1, stronger effect = lower value",0.959
same,normalized growth,"S. cerevisiae deletion strains, locus YOR290C, strain snf2, stronger effect = lower value",0.997
same,normalized growth,"S. cerevisiae deletion strains, locus YOR316C, strain cot1, stronger effect = lower value",0.989
same,normalized growth,"S. cerevisiae deletion strains, locus YPL051W, strain arl3, stronger effect = lower value",0.946
same,normalized growth,"S. cerevisiae deletion strains, locus YPL078C, strain atp4, stronger effect = lower value",0.957
same,normalized growth,"S. cerevisiae deletion strains, locus YPL106C, strain sse1, stronger effect = lower value",1
same,normalized growth,"S. cerevisiae deletion strains, locus YPL240C, strain hsp82, stronger effect = lower value",0.987
same,normalized growth,"S. cerevisiae deletion strains, locus YPL256C, strain CLN2, stronger effect = lower value",0.915
same,normalized growth,"S. cerevisiae deletion strains, locus YPR119W, strain clb2, stronger effect = lower value",0.985
same,normalized growth,"S. cerevisiae deletion strains, locus YPR141C, strain kar3, stronger effect = lower value",0.97
same,normalized growth,"S. cerevisiae deletion strains, locus YPR163C, strain tif3, stronger effect = lower value",0.99
same,normalized growth,"S. cerevisiae deletion strains, locus YPR167C, strain met16, stronger effect = lower value",0.987
same,normalized growth,"S. cerevisiae deletion strains, strain wtn01, stronger effect = lower value",0.964
same,normalized growth,"S. cerevisiae strains, strain wild type, stronger effect = lower value",0.969
